Source: PubChem BioAssay AID651699 (Sanford-Burnham Center for Chemical Genomics, 2012)
Screen size: about 360,000 compounds; about 2,100 (0.58%) were called active. Rule as the data show it: active = inhibition above about 36%; inactive = the rest. Shown is part of a subset that was picked to be rich in actives.

These compounds were tested against NEDD8-conjugating enzyme Ubc12 (Homo sapiens) + NEDD8-activating enzyme E1 regulatory subunit (Homo sapiens) (UniProt P61081+Q13564) (assay: NEDD8 transfer onto cullin, blockade – biochemical, TR-FRET, uHTS, NAE and Ubc12, primary screen (AID 651699)). Settings: TR-FRET cullin neddylation, at 25 µM, stronger effect = higher value.
NEDD8-conjugating enzyme Ubc12 (Homo sapiens) + NEDD8-activating enzyme E1 regulatory subunit (Homo sapiens), sequence (P61081 whole entry, looked up): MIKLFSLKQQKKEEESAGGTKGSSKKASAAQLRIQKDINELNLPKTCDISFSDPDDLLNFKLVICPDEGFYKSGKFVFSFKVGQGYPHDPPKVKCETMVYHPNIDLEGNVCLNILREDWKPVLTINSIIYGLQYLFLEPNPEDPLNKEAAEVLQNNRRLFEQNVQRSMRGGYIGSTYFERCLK
NEDD8-conjugating enzyme Ubc12 (Homo sapiens) + NEDD8-activating enzyme E1 regulatory subunit (Homo sapiens), sequence (Q13564 whole entry, looked up): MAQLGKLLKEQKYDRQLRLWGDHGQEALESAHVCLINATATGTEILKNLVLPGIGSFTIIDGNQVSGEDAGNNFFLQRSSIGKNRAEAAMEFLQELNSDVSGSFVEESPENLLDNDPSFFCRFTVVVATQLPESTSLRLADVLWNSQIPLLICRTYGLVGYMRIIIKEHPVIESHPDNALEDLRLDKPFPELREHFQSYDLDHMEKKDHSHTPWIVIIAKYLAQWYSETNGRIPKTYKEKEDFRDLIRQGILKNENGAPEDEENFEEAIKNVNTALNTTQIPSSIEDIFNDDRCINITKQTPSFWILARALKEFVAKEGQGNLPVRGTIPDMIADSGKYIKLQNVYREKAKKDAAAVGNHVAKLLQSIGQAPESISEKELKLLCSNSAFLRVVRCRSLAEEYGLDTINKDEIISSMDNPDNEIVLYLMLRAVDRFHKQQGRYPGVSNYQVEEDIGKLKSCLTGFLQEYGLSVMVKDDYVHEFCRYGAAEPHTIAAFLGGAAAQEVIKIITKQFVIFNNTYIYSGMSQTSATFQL

**Q.** O=Cc1c(Nc2ccccc2Cl)nc2ccccn2c1=O was tested. Which inhibition did it give?
**A.** Its inhibition is -6.5% (inactive).

**Q.** How did the inhibition turn out when CCCCNc1nc2ccccc2nc1NS(=O)(=O)c1cccs1 was run?
**A.** The inhibition was 19.1% (inactive).

**Q.** For O=C(Cn1nnc(-c2ccccc2)n1)N/N=C/c1ccc(-c2ccc(Cl)cc2)o1, which inhibition is on record?
**A.** Its inhibition is 28.8% (inactive).

**Q.** Which inhibition does the source give for O=C(Nc1cc(F)ccc1F)c1ccc2c(=O)n3c(nc2c1)CCC3 here?
**A.** The inhibition was 8.53% (inactive).

**Q.** CNC(=S)NNC(=O)c1oc2nc(-c3ccccc3)cc(-c3ccco3)c2c1N was tested. Which inhibition did it give?
**A.** The inhibition was 29.8% (inactive).

**Q.** With CCN(/N=C/c1ccc(N(C)C)cc1)c1nc2ccccc2[nH]1 as the compound, how does the inhibition read?
**A.** Its inhibition is 47.9% (active).

**Q.** With CCOC(=O)C1CCCN(C(=O)C2CCN(S(=O)(=O)c3ccc(Cl)c(C(F)(F)F)c3)CC2)C1 (centres undefined) as the compound, how does the inhibition read?
**A.** Its inhibition is -19.5% (inactive).

**Q.** For COc1ccc(Br)cc1/C=N/Nc1ccc(S(=O)(=O)Nc2ccccc2C(=O)O)cc1[N+](=O)[O-], which inhibition is on record?
**A.** Its inhibition is -8.62% (inactive).

**Q.** How did the inhibition turn out when O=C(NCC1CCCO1)c1cc2c([nH]c3ccccc32)c(-c2ccc(F)cc2)n1 (centres undefined) was run?
**A.** Its inhibition is 21% (inactive).

**Q.** With CC(Oc1ccccc1[N+](=O)[O-])C(=O)N/N=C/c1ccoc1 (centres undefined) as the compound, how does the inhibition read?
**A.** The inhibition was -9.94% (inactive).

**Q.** With CCCCCn1c(=O)c(C(=O)OCC)c(Cl)c2ccccc21 as the compound, how does the inhibition read?
**A.** Its inhibition is 4.01% (inactive).

**Q.** With CCOc1cc(C2C(C(=O)OC)=CN(C3CCCC3)C=C2C(=O)OC)cc(Br)c1O as the compound, how does the inhibition read?
**A.** The inhibition was -306% (inactive).

**Q.** Which inhibition does the source give for CC(C)CN(C(=O)COC(=O)c1ccc(Cl)c(N)c1)c1c(N)n(Cc2ccccc2)c(=O)[nH]c1=O here?
**A.** The inhibition was 30.6% (inactive).

**Q.** Which inhibition does the source give for CCOc1cc(C(=O)Nc2c(C)ccc3nsnc23)cc(OCC)c1OCC here?
**A.** The inhibition was 41.7% (active).

**Q.** CC(C)=CCc1ccc(O)c(=O)cc1C(C)C was tested. Which inhibition did it give?
**A.** The inhibition was 1.77% (inactive).

**Q.** For COc1ccc2c(c1OC)C(=O)N(c1ncn[nH]1)C2, which inhibition is on record?
**A.** Its inhibition is 39.8% (active).

**Q.** COc1cccc(Nc2nnc(SCC(=O)N3CC(C)OC(C)C3)s2)c1 (centres undefined) was tested. Which inhibition did it give?
**A.** Its inhibition is -4.5% (inactive).

**Q.** How did the inhibition turn out when CC(Sc1ncnc2c1cnn2-c1ccccc1)C(=O)Nc1ccc(N2CCOCC2)cc1 (centres undefined) was run?
**A.** The inhibition was 3.26% (inactive).

**Q.** O=C1c2ccccc2C(c2nc3ccccc3[nH]2)N1c1ccccc1 (centres undefined) was tested. Which inhibition did it give?
**A.** Its inhibition is 4.84% (inactive).

**Q.** CCCCNS(=O)(=O)c1ccc(S(=O)(=O)n2cnc3ccccc32)cc1 was tested. Which inhibition did it give?
**A.** Its inhibition is -2.84% (inactive).

**Q.** Which inhibition does the source give for COc1ccc(CNC(=O)[C@@H]2CC=C[C@@H]3CCN(C4CC4)C(=O)[C@@H]32)cc1 here?
**A.** The inhibition was 4.74% (inactive).

**Q.** CC(C)(C)OC(=O)NNc1c2ccccc2nc2ccccc12 was tested. Which inhibition did it give?
**A.** The inhibition was 48% (active).

**Q.** With O=C(CNC(=O)c1ccccc1Br)NNC(=O)c1cccs1 as the compound, how does the inhibition read?
**A.** The inhibition was 7.39% (inactive).

**Q.** For O=C1N[C@H](Cc2c[nH]c3ccccc23)COC(=O)[C@H](Cc2ccc(F)cc2)C/C=C\C[C@H]1CC(=O)N(CCO)Cc1ccccc1, which inhibition is on record?
**A.** The inhibition was -4.67% (inactive).

**Q.** For CCOc1ccc(C2c3[nH]c4ccccc4c3CCN2Cc2cn(CC)nc2C)cc1 (centres undefined), which inhibition is on record?
**A.** The inhibition was 22.4% (inactive).

**Q.** For O=C(CSc1nnc(-c2ccncc2)n1C1CCCCC1)Nc1ccccc1, which inhibition is on record?
**A.** The inhibition was -3.98% (inactive).

**Q.** For COc1ccccc1N(C)S(=O)(=O)c1ccc(Cl)c(C(=O)Nc2ccncc2)c1, which inhibition is on record?
**A.** Its inhibition is 13.9% (inactive).

**Q.** How did the inhibition turn out when Cc1ccc2occ(/C=N/NC(=O)c3ccccc3C)c(=O)c2c1 was run?
**A.** The inhibition was 42.8% (active).

**Q.** CCOc1ccc2nc(Cl)c(C3CC(c4ccccc4)=NN3C(=O)c3cccs3)cc2c1 (centres undefined) was tested. Which inhibition did it give?
**A.** The inhibition was -162% (inactive).

**Q.** Which inhibition does the source give for CCOCCCNC(=O)C(NC(=O)c1ccccc1O)c1ccccc1 (centres undefined) here?
**A.** The inhibition was 46.5% (active).

**Q.** Which inhibition does the source give for COc1ccc2[nH]c(=O)c(CN(CC3CCCO3)C(=O)Nc3ccccc3)cc2c1 (centres undefined) here?
**A.** Its inhibition is 21.1% (inactive).

**Q.** For Cc1ccc(C2=NN(C(=O)COc3ncnc4ccccc34)C(c3ccco3)C2)cc1 (centres undefined), which inhibition is on record?
**A.** Its inhibition is -119% (inactive).

**Q.** Which inhibition does the source give for Cc1cc(C)c(C)c(S(=O)(=O)N2CCN(C(=O)c3ccc4c(=O)n5c(nc4c3)CCC5)CC2)c1C here?
**A.** Its inhibition is 20.1% (inactive).

**Q.** Which inhibition does the source give for O=C(NNc1c2ccccc2nc2ccccc12)c1cc2ccccc2cc1O here?
**A.** Its inhibition is -10.9% (inactive).

**Q.** CC(C)c1ccc(/C=C/C(=O)NCCCN2CCOCC2)cc1 was tested. Which inhibition did it give?
**A.** Its inhibition is 6.59% (inactive).

**Q.** CC1CCC2CCCCC2N1C(=O)c1cc([N+](=O)[O-])cc([N+](=O)[O-])c1 (centres undefined) was tested. Which inhibition did it give?
**A.** Its inhibition is -35.2% (inactive).

**Q.** Which inhibition does the source give for Cc1ccc(NC(=O)CN(C)C(=O)COC(=O)c2nccnc2N)cc1 here?
**A.** The inhibition was 57.4% (active).

**Q.** How did the inhibition turn out when Cc1ccc(C2CC(c3cccc(NS(C)(=O)=O)c3)=NN2S(C)(=O)=O)cc1 (centres undefined) was run?
**A.** The inhibition was 7.24% (inactive).

**Q.** Which inhibition does the source give for CC(=O)Nc1cc(-c2ccc(N3CCN(C)CC3)cc2)cn2c(-c3ccc(F)cc3)cnc12 here?
**A.** The inhibition was 42.2% (active).

**Q.** Which inhibition does the source give for CCN(CC)CCCN1C(=O)C(=O)/C(=C(/O)c2c(C)nc3ccccn23)C1c1ccc(C)o1 (centres undefined) here?
**A.** The inhibition was -7.73% (inactive).

**Q.** Which inhibition does the source give for Cc1ccc(CN(Cc2cccnc2)C(=S)Nc2cccc(Cl)c2C)cc1 here?
**A.** Its inhibition is 1.43% (inactive).

**Q.** With S=c1[nH]nc(/C=C/c2ccccc2)o1 as the compound, how does the inhibition read?
**A.** Its inhibition is 40.5% (active).

**Q.** How did the inhibition turn out when CN(C)CC/C=C1\c2ccccc2CSc2ccccc21 was run?
**A.** The inhibition was 6.08% (inactive).

**Q.** For CN(Cc1ccccc1)C(=O)CCC1CCN(C(=O)c2ccco2)CC1, which inhibition is on record?
**A.** Its inhibition is 6.05% (inactive).

**Q.** With Cc1ccc(C)c(NC(=O)NNC(=O)c2ccc3ccccc3c2O)c1 as the compound, how does the inhibition read?
**A.** Its inhibition is 41.2% (active).

**Q.** For COCOCCn1cc(CN2CCS(=O)(=O)N(Cc3ccc(-c4ccc(OC)cc4)cc3)C(CC(C)C)C2=O)nn1 (centres undefined), which inhibition is on record?
**A.** The inhibition was -8.33% (inactive).

**Q.** With CC(C)(C)NS(=O)(=O)CC12CCC(CC1=O)C2(C)C (centres undefined) as the compound, how does the inhibition read?
**A.** The inhibition was 4.11% (inactive).

**Q.** With COC(=O)C1(C(=O)OC)C[C@H](c2ccccc2)N(Cc2ccccc2OC)[C@@H]1c1ccccc1 as the compound, how does the inhibition read?
**A.** The inhibition was -0.75% (inactive).

**Q.** Which inhibition does the source give for CC1=C(C(=O)OCC2CCCCC2)C(c2ccc(F)cc2)NC(=O)N1 (centres undefined) here?
**A.** The inhibition was 10.3% (inactive).

**Q.** Which inhibition does the source give for COc1ccc2oc(C(=O)N(CC(C)C)C3CCS(=O)(=O)C3)c(C)c2c1 (centres undefined) here?
**A.** Its inhibition is 2.83% (inactive).

**Q.** How did the inhibition turn out when N/C(Cc1ccc([N+](=O)[O-])cc1)=N\OC(=O)C1CCCCC1 was run?
**A.** The inhibition was -35.6% (inactive).

**Q.** Which inhibition does the source give for CCOC(=O)c1cnc2nc(SCc3ccccc3Cl)[nH]n2c1=O here?
**A.** The inhibition was 36.4% (active).

**Q.** With CC(=O)Cc1nsc(NC(=O)c2ccc(Cl)cc2Cl)n1 as the compound, how does the inhibition read?
**A.** The inhibition was 12.4% (inactive).

**Q.** Which inhibition does the source give for O=[N+]([O-])c1ccc2c(c1)C(O)n1nc(-c3ccccc3)nc1S2 (centres undefined) here?
**A.** The inhibition was -7.67% (inactive).

**Q.** How did the inhibition turn out when COc1cccc(OC)c1C(=O)Nc1ccc(Cc2ccncc2)cc1 was run?
**A.** Its inhibition is 7.29% (inactive).

**Q.** COc1ccc(C(=O)COC(=O)c2c(C)noc2C)cc1Cl was tested. Which inhibition did it give?
**A.** The inhibition was -4.13% (inactive).

**Q.** For Cc1nc2ccc(S(=O)(=O)NC(C(=O)N3CCCCCC3)C(C)C)cc2s1 (centres undefined), which inhibition is on record?
**A.** Its inhibition is 1.31% (inactive).

**Q.** For COC(=O)c1cc2c(N)c(C(=O)c3ccc(Cl)cc3)sc2nc1C(OC)OC, which inhibition is on record?
**A.** Its inhibition is 12.2% (inactive).

**Q.** CC1(C)S[C@@H]2[C@H](NC(=O)COc3ccccc3)C(=O)N2C1C(=O)OCc1ccccc1 (some centres undefined) was tested. Which inhibition did it give?
**A.** The inhibition was 3.84% (inactive).
